The values below come from publication PMC4336329 (PLoS ONE, 2015).

Screen size: about 310,000 compounds; about 14,000 (4.5%) showed an effect of 50% or more. Effects have a minus sign here. The list comes from a sample in which strong results are over-represented; it also holds similar structures and randomly drawn compounds.
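Also: peak tail current of the secondary pulse compared with the same well before compound.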

The target in the assay is human ether-à-go-go-related gene (hERG) potassium channel (human, UniProt Q12809). The assay can be described thus: primary screen, population patch clamp on CHO cells stably expressing hERG; higher = less effect of the substance.
Chain of human ether-à-go-go-related gene (hERG) potassium channel (Q12809 whole entry, looked up): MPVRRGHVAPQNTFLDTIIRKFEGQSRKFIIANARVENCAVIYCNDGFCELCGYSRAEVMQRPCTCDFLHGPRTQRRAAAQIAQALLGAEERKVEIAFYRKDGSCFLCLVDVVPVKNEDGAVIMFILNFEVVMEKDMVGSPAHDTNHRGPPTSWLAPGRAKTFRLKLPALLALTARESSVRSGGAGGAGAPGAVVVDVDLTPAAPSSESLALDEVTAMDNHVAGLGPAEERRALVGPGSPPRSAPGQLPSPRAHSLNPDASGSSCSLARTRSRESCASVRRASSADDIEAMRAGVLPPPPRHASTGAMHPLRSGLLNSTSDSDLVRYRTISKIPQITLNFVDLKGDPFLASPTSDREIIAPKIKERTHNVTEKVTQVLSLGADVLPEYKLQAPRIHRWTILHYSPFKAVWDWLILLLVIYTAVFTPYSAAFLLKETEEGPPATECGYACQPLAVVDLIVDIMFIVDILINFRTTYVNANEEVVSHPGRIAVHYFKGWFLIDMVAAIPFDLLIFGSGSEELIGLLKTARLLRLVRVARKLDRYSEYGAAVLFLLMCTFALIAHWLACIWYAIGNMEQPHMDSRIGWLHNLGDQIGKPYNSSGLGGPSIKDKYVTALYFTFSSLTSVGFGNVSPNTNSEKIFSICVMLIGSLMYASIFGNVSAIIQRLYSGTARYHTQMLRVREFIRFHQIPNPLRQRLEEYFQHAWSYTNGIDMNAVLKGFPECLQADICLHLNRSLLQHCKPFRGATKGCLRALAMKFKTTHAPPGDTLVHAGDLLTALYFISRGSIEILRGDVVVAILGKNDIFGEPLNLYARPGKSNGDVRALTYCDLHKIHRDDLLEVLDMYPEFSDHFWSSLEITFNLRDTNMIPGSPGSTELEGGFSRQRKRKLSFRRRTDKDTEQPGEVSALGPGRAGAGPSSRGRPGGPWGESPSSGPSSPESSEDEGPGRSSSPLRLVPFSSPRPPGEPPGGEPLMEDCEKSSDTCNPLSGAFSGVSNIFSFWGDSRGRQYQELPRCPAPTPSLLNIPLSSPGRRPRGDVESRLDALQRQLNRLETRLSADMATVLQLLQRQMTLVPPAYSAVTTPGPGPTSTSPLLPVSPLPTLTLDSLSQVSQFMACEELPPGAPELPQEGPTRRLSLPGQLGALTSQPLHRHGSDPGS
For `Cc1ccccc1CSCCNC(=O)c1ccc(Cl)c(S(=O)(=O)N2CCOCC2)c1`, the “hERG current change (%, negative = inhibition) at 10uM” value is given as -42.2%.
Under `O=C(c1cc(-c2ccccc2)nc2ccccc12)N1N=C(C(F)F)CC1(O)C(F)F` (stereo not drawn) stands -13.2%.
With `O=C(O)C(=O)O.O=C(c1ccccc1)c1ccc(OCCCN2CCCCC2)cc1`, the “hERG current change (%, negative = inhibition) at 10uM” value is recorded as -66.4%.
`CC(C)N1CCN(Cc2ccc(OC3CCCC3)cc2)CC1CCO` (stereo not drawn): the “hERG current change (%, negative = inhibition) at 10uM” value is recorded as -10.7%.
Turning to `COc1ccc(/C=C2/SC(=O)N(CCNC(=O)C3CCCN3C(=O)c3cccs3)C2=O)cc1` (stereo not drawn), the “hERG current change (%, negative = inhibition) at 10uM” value worked out at -22.8%.
Under `Cl.c1ccc(N2CCCCC2)c(NC2=NCCC2)c1` stands -15.5%.
As to `COc1ccc(C(=O)Cn2nnc(-c3ccccc3NC(=O)C3CCCCC3)n2)cc1`, the “hERG current change (%, negative = inhibition) at 10uM” value came out at 2.23%.
For `Cc1c(C(=O)N2CCN(c3ccc(F)cc3)CC2)sc2ncnc(N3CCN(c4ccccn4)CC3)c12`, the “hERG current change (%, negative = inhibition) at 10uM” value was -65.1%.
Under `Cc1cc(C)cc(NC(=O)CSc2nnc(-c3cc(C)[nH]n3)n2N)c1` stands 12.5%; under `Cc1ccc(C2=NOC(=O)/C2=C\c2ccc(C)o2)cc1`, 6.75%; under `Cc1ccc2c(CN3CCN(S(=O)(=O)c4ccccc4C(F)(F)F)CC3)cc(=O)oc2c1`, -57.3%.
Under `O=S(=O)(Nc1ncccn1)c1ccc(NC(=S)NCc2cccnc2)cc1` stands 33.8%; under `Cc1nc(NNC(=O)c2ccc(Cl)cc2Cl)cc(-c2ccccc2)n1`, 6.97%; under `CC(C)OCCCNC(=O)COc1ccc2oc3c(c2c1)CCCC3`, -4.97%.
Consider `CCOCCCn1c(=NC(C)=O)c(C#N)cc2c(=O)n3ccccc3nc21`, for which the “hERG current change (%, negative = inhibition) at 10uM” value is reported as -15.4%.
As to `Cc1cc(OCC(=O)NCc2ccncc2)c2c3c(c(=O)oc2c1)CCCC3`, the “hERG current change (%, negative = inhibition) at 10uM” value is reported as -62.2%.
On to `Cc1c(NS(=O)(=O)c2cc(C(=O)NCc3ccco3)cc(Cl)c2Cl)c(=O)n(-c2ccccc2)n1C`, for which the “hERG current change (%, negative = inhibition) at 10uM” value was -39.5%.
`Br.COc1ccc(-c2csc(CCN3N=C(C)CC3=O)n2)cc1`: the “hERG current change (%, negative = inhibition) at 10uM” value is 12.7%.
As for `O=C(NC1CC(=O)N(c2ccc3c(c2)OCCO3)C1)N1CCCCC1` (stereo not drawn), the “hERG current change (%, negative = inhibition) at 10uM” value is reported as 12.4%.
In the case of `COCCNC(=O)c1cccc(OC2CCN(Cc3cccc(C(C)=O)c3)CC2)c1`, the “hERG current change (%, negative = inhibition) at 10uM” value was determined as 6.74%.
As to `COCCNC(=O)c1ccc(CS(=O)(=O)c2ccc(OC)cc2)o1`, the “hERG current change (%, negative = inhibition) at 10uM” value was -0.154%.
Take `N/C(=N\OC(=O)CC1CCCCC1)c1cccc([N+](=O)[O-])c1`: the “hERG current change (%, negative = inhibition) at 10uM” value is given as -6.21%.
In the case of `Cc1nc(-c2ccc(Cl)cc2)sc1C1(C)CC(c2ccc(OC(F)(F)F)cc2)=NO1` (stereo not drawn), the “hERG current change (%, negative = inhibition) at 10uM” value is listed as 10.3%.
On to `CC(=O)Nc1cccc2c1OCCO2`, for which the “hERG current change (%, negative = inhibition) at 10uM” value was determined as 6.45%.
With `O=C(COc1ccc2c(c1)oc(=O)c1ccccc12)NCCN1CCOCC1`, the “hERG current change (%, negative = inhibition) at 10uM” value was -11%.
Under `CN(C1CCCCC1)S(=O)(=O)c1ccccc1` stands -7.01%; under `CC(C)C(=O)c1cn(CC(=O)NCc2ccc3c(c2)OCO3)c2ccccc12`, 16%; under `Cc1cccc(Nc2nc(N)nc(CC(=O)CSc3ccc(Cl)cc3)n2)c1`, 4.27%.
For the compound `O=[N+]([O-])c1cc(C(F)(F)F)ccc1NC1CCN(Cc2ccccc2)CC1`, the “hERG current change (%, negative = inhibition) at 10uM” value is -68%.
As for `CCN(CC)S(=O)(=O)c1ccc2c(c1)nc(SCC(=O)NCC1CCCO1)n2CC` (stereo not drawn), the “hERG current change (%, negative = inhibition) at 10uM” value turned out to be 3.12%.
Turning to `O=C1OC2(CCCCC2)OC(=O)C1=CNc1nccs1`, the “hERG current change (%, negative = inhibition) at 10uM” value is 3.3%.
Regarding `COc1ccc(-c2ccc(C(=O)C3CC3)cc2)cc1`, the “hERG current change (%, negative = inhibition) at 10uM” value was 14.7%.
Consider `COc1ccc(OC)c(C2C3CN(C(C)C)CC=C3C(C#N)=C(N)C2(C#N)C#N)c1` (stereo not drawn), for which the “hERG current change (%, negative = inhibition) at 10uM” value is recorded as -16.2%.
For `Cl.NC(=NCCc1ccccc1)NC(=O)c1cc(Cl)ccc1O`, the “hERG current change (%, negative = inhibition) at 10uM” value was -2.39%.
Turning to `CC1CCCN(CCC(=O)Nc2ccc(Br)cc2)C1.Cl` (stereo not drawn), the “hERG current change (%, negative = inhibition) at 10uM” value is listed as -57.6%.
For the compound `O=[N+]([O-])c1cc(Cl)ccc1Nc1ccccc1`, the “hERG current change (%, negative = inhibition) at 10uM” value stood at 9.85%.
Under `CC1CC(C)CN(C(=O)CCCn2c(=O)c3cccn3c3cccnc32)C1` (stereo not drawn) stands -11%; under `CC1CCCN(CCOc2ccc3ccccc3c2Br)C1.O=C(O)C(=O)O` (stereo not drawn), -69%; under `CN(C)c1ccc(NC(=O)CSc2nnc(-c3cccs3)n2Cc2ccco2)cc1`, -39.4%.
`Cc1ccc(CNCCc2ccccc2F)cc1.Cl`: the “hERG current change (%, negative = inhibition) at 10uM” value is recorded as -31.8%.
`O=C1CCN(Cc2nnnn2CC2CCCO2)c2ccccc2N1` (stereo not drawn): the “hERG current change (%, negative = inhibition) at 10uM” value is 2.18%.
Under `CC(C)Oc1ccc(C(=O)Nc2ccc(N3CCCCC3)cc2)cc1` stands -2.32%; under `CC1(NC(=S)Nc2ccccc2)CCS(=O)(=O)C1` (stereo not drawn), 13.8%.
Under `Cc1cccc(CCN2C(Nc3ccccc3)=NC[C@@H]2CC(C)C)c1` stands -67.5%; under `CCC(C)(C)n1nnnc1C(c1ccc(C)cc1)N1CCN(Cc2ccc3c(c2)OCO3)CC1` (stereo not drawn), -50.3%.
In the case of `CCOc1ccc(NC(=O)c2ccc(N3CC4CC(C3)c3cccc(=O)n3C4)c(N)c2)cc1` (stereo not drawn), the “hERG current change (%, negative = inhibition) at 10uM” value is -21.7%.
With `c1ccc(CC2CCN(c3nnnn3-c3ccccc3)CC2)cc1`, the “hERG current change (%, negative = inhibition) at 10uM” value is -13.1%.
Take `CCOC(=O)C1(CCc2ccccc2)CCN(C(=O)CCc2cnn(C)c2)CC1`: the “hERG current change (%, negative = inhibition) at 10uM” value is listed as -51.2%.
Under `CCCn1c(=O)n(C)c(=O)c2c(SCC(=O)NC34CC5CC(CC(C5)C3)C4)nc(CC(C)C)nc21` stands 8.5%.
On to `CC(C)C(=O)N(Nc1nc2ccccc2s1)C(=O)C(C)C`, for which the “hERG current change (%, negative = inhibition) at 10uM” value is listed as -0.224%.
Take `COc1ccc([N+](=O)[O-])cc1NC(=O)Nc1ccc(OC)c(OC)c1`: the “hERG current change (%, negative = inhibition) at 10uM” value is recorded as 8.37%.
